# Data taken from article PMC7862700, “An all-to-all approach to the identification of sequence-specific readers for epigenetic DNA modifications on cytosine”.
# Columns and labels:
# Test in all cases: DAPPL (digital affinity profiling via proximity ligation, sequencing); 10 mM Tris-HCl pH 7.5, 50 mM NaCl, 1 mM DTT, 4% glycerol, room temperature, 30 min; GST-TFs on glutathione beads, 16-mer random dsDNA library, 0.1% formaldehyde crosslink after washing; high values mean tight binding
# FLI1 = target: T1, FLI1 (Homo sapiens, UniProt Q01543 1-452); settings: protein: recombinant; tags: N-terminal GST; dsDNA, one strand shown
# T1 sequence: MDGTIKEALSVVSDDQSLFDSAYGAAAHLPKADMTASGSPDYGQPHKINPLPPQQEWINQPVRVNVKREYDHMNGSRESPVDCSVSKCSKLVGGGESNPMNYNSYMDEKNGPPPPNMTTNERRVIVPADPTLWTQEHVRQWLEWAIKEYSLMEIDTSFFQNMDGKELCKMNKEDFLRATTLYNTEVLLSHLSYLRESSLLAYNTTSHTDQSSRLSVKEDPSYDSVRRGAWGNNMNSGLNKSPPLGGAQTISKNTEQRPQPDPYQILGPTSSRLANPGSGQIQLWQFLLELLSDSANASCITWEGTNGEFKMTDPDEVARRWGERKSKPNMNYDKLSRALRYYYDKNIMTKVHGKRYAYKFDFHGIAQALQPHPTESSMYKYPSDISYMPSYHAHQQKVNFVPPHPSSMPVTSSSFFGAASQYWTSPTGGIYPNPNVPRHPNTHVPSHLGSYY
# Outline: (§1)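 Binding signal is each hexamer's read frequency for a factor divided by its frequency in the tag-only sample. The factors were GST-fused human transcription factors from yeast, captured on glutathione beads, DNA-barcoded and pooled with that sample. Pools were incubated with 200 nmole of a random double-stranded 16-mer DNA library in Tris/NaCl/DTT/glycerol buffer at room temperature for 30 min, then washed, crosslinked with 0.1% formaldehyde, proximity-ligated with BsaI/T4 ligase (1 h, 37 °C), PCR-amplified and sequenced on an Illumina NextSeq500.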
# ELK1 = target: T2, ELK1 (Homo sapiens, UniProt P19419 1-428); settings: protein: recombinant; tags: N-terminal GST; dsDNA, one strand shown
# T2 sequence: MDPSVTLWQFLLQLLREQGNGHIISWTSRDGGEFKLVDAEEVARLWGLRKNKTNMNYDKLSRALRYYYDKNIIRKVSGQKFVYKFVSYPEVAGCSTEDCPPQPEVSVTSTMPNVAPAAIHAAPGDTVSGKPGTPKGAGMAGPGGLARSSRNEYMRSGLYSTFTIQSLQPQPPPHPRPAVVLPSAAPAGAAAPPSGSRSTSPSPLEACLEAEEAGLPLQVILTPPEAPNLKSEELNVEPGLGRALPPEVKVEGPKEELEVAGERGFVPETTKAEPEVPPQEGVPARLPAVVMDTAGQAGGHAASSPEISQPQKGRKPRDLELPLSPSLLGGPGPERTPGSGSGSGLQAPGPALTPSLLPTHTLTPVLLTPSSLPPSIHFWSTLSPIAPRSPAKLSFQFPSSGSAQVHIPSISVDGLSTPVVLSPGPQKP
# Outline: as §1
# GABPA = target: T3, GABPA (Homo sapiens, UniProt Q06546 1-454); settings: protein: recombinant; tags: N-terminal GST; dsDNA, one strand shown
# T3 sequence: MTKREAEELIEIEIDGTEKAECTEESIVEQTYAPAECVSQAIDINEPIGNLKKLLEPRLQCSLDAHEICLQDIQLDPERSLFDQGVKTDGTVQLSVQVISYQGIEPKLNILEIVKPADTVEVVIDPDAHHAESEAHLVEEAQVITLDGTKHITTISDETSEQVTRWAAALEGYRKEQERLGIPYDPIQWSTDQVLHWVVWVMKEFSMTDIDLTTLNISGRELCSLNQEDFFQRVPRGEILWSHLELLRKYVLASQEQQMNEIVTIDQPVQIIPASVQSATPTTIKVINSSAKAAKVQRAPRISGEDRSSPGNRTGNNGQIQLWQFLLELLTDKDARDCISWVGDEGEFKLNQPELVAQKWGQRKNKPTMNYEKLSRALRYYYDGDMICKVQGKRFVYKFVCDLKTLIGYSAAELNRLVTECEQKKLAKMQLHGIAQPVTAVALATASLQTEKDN
# Outline: as §1
# ERG = target: T4, ERG (Homo sapiens, UniProt P11308 1-479); settings: protein: recombinant; tags: N-terminal GST; dsDNA, one strand shown
# T4 sequence: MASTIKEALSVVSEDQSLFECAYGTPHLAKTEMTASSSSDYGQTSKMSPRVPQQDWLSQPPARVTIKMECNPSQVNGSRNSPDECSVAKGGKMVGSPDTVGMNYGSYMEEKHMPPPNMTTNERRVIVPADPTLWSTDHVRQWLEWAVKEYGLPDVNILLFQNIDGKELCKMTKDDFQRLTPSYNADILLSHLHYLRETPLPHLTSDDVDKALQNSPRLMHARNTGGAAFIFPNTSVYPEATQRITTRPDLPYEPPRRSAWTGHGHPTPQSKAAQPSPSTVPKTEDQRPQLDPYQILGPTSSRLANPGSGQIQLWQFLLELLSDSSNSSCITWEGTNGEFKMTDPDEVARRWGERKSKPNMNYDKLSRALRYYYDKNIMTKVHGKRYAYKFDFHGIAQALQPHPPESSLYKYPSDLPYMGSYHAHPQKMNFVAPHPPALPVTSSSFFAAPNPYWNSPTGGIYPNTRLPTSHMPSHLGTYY
# Outline: as §1
# ELF1 = ELF1 (Homo sapiens, UniProt P32519 1-619); settings: protein: recombinant; tags: N-terminal GST; dsDNA, one strand shown
# Outline: as §1
# EHF = target: T5, EHF (Homo sapiens, UniProt Q9NZC4 1-300); settings: protein: recombinant; tags: N-terminal GST; dsDNA, one strand shown
# T5 sequence: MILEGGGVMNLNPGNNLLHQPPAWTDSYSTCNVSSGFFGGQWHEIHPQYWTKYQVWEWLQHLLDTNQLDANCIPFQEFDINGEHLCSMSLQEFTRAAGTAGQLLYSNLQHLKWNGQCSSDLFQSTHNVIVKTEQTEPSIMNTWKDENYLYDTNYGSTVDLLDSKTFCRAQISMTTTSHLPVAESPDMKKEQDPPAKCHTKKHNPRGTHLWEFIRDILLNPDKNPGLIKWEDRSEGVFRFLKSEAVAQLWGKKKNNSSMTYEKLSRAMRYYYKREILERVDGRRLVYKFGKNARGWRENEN
# Outline: as §1
# HSF1 = HSF1 (Homo sapiens, UniProt Q00613 1-529); settings: protein: recombinant; tags: N-terminal GST; chain copies: 3; dsDNA, one strand shown
# Outline: as §1
# ELF4 = ELF4 (Homo sapiens, UniProt Q99607 1-663); settings: protein: recombinant; tags: N-terminal GST; dsDNA, one strand shown
# Outline: as §1
# ELK4 = target: T6, ELK4 (Homo sapiens, UniProt P28324-2 1-405); settings: protein: recombinant; tags: N-terminal GST; dsDNA, one strand shown
# T6 sequence: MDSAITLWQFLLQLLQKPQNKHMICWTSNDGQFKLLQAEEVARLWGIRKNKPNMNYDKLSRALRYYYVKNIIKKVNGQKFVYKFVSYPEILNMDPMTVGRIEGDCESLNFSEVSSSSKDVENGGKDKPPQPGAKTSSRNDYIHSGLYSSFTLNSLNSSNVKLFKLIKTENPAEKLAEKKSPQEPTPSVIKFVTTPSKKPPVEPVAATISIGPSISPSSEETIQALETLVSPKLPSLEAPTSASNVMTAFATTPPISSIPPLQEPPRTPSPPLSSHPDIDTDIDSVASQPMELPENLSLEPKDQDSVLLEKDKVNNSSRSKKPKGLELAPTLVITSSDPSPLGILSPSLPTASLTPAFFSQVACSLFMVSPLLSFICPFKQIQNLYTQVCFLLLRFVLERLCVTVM
# Outline: as §1
# ELF4, sequence (Q99607 whole entry): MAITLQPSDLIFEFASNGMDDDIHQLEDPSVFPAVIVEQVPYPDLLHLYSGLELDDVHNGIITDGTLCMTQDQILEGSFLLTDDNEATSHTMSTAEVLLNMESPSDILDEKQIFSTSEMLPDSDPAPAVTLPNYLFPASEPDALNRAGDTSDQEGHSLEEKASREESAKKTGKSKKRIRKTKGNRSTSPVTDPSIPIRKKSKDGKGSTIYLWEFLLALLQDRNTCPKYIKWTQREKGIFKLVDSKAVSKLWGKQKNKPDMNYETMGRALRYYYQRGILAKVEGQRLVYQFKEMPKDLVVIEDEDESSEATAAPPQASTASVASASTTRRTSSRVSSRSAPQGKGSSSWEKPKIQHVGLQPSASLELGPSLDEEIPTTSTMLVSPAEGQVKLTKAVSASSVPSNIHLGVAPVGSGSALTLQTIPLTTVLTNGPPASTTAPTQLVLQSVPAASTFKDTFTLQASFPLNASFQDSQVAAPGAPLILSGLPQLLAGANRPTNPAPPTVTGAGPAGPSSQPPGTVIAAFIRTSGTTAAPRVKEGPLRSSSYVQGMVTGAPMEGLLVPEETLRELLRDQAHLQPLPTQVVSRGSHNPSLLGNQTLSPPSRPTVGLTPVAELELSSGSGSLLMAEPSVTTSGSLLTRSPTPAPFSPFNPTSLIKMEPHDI
# HSF1, sequence (Q00613 whole entry): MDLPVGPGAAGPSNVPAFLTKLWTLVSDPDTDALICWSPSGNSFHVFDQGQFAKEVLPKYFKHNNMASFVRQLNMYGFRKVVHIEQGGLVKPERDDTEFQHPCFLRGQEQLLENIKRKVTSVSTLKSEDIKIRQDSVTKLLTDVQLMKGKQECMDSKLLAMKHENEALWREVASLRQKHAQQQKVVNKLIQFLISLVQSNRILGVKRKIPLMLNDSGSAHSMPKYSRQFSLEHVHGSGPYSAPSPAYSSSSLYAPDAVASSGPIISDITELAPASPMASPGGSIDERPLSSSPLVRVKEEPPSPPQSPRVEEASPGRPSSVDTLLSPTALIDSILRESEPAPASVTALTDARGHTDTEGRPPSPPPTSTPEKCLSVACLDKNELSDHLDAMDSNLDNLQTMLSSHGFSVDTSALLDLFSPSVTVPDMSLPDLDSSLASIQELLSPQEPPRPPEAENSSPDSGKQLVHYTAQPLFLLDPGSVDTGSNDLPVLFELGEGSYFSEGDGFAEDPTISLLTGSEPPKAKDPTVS
# ELF1, sequence (P32519 whole entry): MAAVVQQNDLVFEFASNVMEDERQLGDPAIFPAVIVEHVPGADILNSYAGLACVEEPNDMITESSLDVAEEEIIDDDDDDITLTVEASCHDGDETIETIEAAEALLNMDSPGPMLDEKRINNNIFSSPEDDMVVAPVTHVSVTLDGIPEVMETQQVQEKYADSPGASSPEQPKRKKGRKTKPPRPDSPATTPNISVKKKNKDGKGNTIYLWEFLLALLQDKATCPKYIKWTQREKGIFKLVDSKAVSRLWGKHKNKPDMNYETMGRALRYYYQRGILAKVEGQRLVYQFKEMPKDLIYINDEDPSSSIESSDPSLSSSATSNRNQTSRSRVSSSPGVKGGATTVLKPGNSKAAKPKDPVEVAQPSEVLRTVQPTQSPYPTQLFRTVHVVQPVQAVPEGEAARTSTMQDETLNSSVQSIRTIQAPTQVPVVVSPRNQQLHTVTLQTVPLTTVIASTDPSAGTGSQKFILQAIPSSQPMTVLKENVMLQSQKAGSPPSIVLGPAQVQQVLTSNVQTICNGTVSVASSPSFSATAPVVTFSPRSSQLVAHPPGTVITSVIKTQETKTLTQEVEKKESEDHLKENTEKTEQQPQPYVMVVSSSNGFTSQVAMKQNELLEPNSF
sequence,measurement,setting,value
AGAACA,binding signal,FLI1,"1.06 fold enrichment (6-mer frequency, TF over GST control)"
same,binding signal,ELK1,"1.06 fold enrichment (6-mer frequency, TF over GST control)"
same,binding signal,GABPA,"1.11 fold enrichment (6-mer frequency, TF over GST control)"
same,binding signal,ERG,"1.01 fold enrichment (6-mer frequency, TF over GST control)"
same,binding signal,ELF1,"1.07 fold enrichment (6-mer frequency, TF over GST control)"
same,binding signal,EHF,"1.02 fold enrichment (6-mer frequency, TF over GST control)"
same,binding signal,HSF1,"2.37 fold enrichment (6-mer frequency, TF over GST control)"
same,binding signal,ELF4,"1.06 fold enrichment (6-mer frequency, TF over GST control)"
same,binding signal,ELK4,"1.02 fold enrichment (6-mer frequency, TF over GST control)"
